# Mtb MenB inh: inhibitors of Mycobacterium tuberculosis MenB enzyme | MenB enzyme assay, absorbance read-out | inhibition, % (concentration not given with the values) | 100,000 compounds, 0.43% hits | P9WNP5; in the data active means inhibition above about 21%, passing the limit was not always enough
# Mtb MbtI inh: blocks the Mycobacterium tuberculosis siderophore enzyme MbtI; P9WFX0; purified MbtI enzyme, fluorescence intensity read-out; inhibition, % (no concentration beside the values); 100,000 compounds, 0.89% hits; in the data active means inhibition mostly above about 56%, no sharp cut-off; inactive means mostly below about 77%
# AID504770: growth inhibitors of E. coli YBA685 in a screen for V. cholerae RctB (chromosome II replication) inhibitors; 130,000 compounds, 0.27% hits; E. coli YBA685 rctB-dependent plasmid, OD600 growth, 3 h; hits give low values; z-score (concentration not given with the values); AID 504770; in the data active means z-score below about -2, passing the limit was not always enough
# Polio RdRp inh: inhibitors of poliovirus RNA polymerase binding and polymerization; % elongation, % (compound at 16.7 µg/mL); 150,000 compounds, 0.66% hits; poliovirus polymerase elongation, fluorescence polarization; hits give low values; in the data active means % elongation below about 90%
# Target sequence (P03300 1749-2209 limits assumed): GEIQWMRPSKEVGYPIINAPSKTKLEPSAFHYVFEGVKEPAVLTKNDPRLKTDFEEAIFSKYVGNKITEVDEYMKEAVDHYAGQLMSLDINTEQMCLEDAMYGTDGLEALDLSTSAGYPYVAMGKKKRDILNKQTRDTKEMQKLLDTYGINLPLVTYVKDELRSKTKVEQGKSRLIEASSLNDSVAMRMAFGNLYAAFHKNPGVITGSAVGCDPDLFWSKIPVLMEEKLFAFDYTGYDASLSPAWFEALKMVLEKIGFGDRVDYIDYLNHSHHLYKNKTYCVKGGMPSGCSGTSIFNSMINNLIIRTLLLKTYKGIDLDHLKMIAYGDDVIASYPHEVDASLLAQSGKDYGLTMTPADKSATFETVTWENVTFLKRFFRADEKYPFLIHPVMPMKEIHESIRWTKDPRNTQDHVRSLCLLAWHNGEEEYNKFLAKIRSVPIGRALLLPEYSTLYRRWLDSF
# The depositor's hits bear a star; i = inactive; · = not tested or not shown. Compounds with a hit are over-represented: about 1.4% of the library has one in this group of screens.
SMILES,Mtb MenB inh,Mtb MbtI inh,AID504770,Polio RdRp inh
CC(=O)NCc1ccc(C(=O)COC(=O)c2oc3ccc(Br)cc3c2C)o1,-3.5,11.1,0,99.0
C=CCN(CC=C)Cn1c(=S)oc2ccc(S(=O)(=O)Nc3ccc(OC)cc3)cc21,-23.0,85.2*,0.05,93.0
O=C(NCCN1CCOCC1)C1CCCN1S(=O)(=O)c1ccc(Cl)cc1 (configuration not stated),-17.2,-7.2,-0.1,102.0
CCOC(=O)c1ccc(-n2c(N)c(C(=O)NCC3CCCO3)sc2=S)cc1 (configuration not stated),-12.7,92.3*,-0.6,96.0
CSc1ccccc1NC(=O)CN1CCc2ccccc21,-9.3,4.3,0.1,88.0*
O=C(c1ccco1)N1CCN(C(=O)c2ccco2)CC1,-35.9,-5.6,2.15,104.0
Cc1ccc(NC(=O)CN2C(=O)C(c3ccc(C(C)(C)C)cc3)=NC2(C)C)cc1,·,·,·,32.0*
Cc1ccc(Nc2nnns2)cc1C,-18.4,59.9*,-0.95,94.0
N#CC(C#N)=C1CCC(=C(C#N)C#N)CC1,-21.4,-57.8,-1.15,110.0
COc1ccc(Cl)cc1NC(=O)c1sc(=S)n(C)c1N,-23.9,87.7*,-0.35,72.0*
COc1cccc(OC)c1C(=O)ON=C1C=CC(=O)C=C1,-24.0,82.7*,-1.3,103.0
COC(=O)CC1(O)c2ccccc2C(=O)N1Cc1ccccc1 (configuration not stated),·,·,-0.6,·
C=CCC1Cc2ccccc2C(CC=C)N1 (configuration not stated),39.3*,-3.1,-0.1,100.0
O=C(NCc1nc(-c2ccc(Cl)cc2)no1)C1CCCCC1,-0.9,13.6,0.25,102.0
O=C1c2ccccc2-c2n[nH]c3cccc1c23,-13.5,1.8,-0.6,99.0
O=C(/C=C/c1ccco1)C1C(=O)c2ccccc2C1=O,-72.2,68.8*,1.6,105.0
Cc1cc(O)c(C=Nc2ccccc2C(F)(F)F)c(=O)o1,-7.4,10.8,2,103.0
O=C(O)Cn1cc(C=C2C(=O)NC(=O)NC2=O)c2ccccc21,-248.8,·,-0.25,111.0
CC(NC(=O)c1ccc(F)cc1)C(=O)O (configuration not stated),38.4*,48.6,0.75,102.0
O=C(c1cc(=O)[nH]c2ccccc12)N1CCSC1=NCCc1ccccc1,-7.5,-5.5,0,64.0*
CC(=O)Nc1ccc(OCC(O)Cn2ccnc2)cc1 (configuration not stated),30.6*,0.4,2.4,103.0
CCc1cc(=O)oc2c(C)c(OCC(=O)Nc3ccc4c(c3)OCO4)ccc12,-19.9,6.8,-0.7,80.0*
O=C(CN(Cc1ccccc1)C(=O)Cn1nnc(-c2ccc(F)cc2)n1)NC1CCCC1,-38.9,-11.0,-0.4,103.0
COc1ccc(Cc2nnc(SCC(N)=O)o2)cc1,-34.9,-14.0,-0.4,101.0
Cn1cc(P(=S)(N2CCOCC2)N2CCOCC2)cc1P(=S)(N1CCOCC1)N1CCOCC1,-29.0,23.4,1.7,100.0
SMILES,Mtb MenB inh,Mtb MbtI inh,AID504770,Polio RdRp inh
Cc1cccc(C(=O)Nc2ccc(N3CCN(C(C)C)CC3)cc2)c1,·,·,2.25,·
O=C(Sc1ccc(Cl)cc1)N1CCOCC1,·,·,0.7,·
O=C(CN(Cc1ccccc1)S(=O)(=O)c1ccccc1)NC1=NCCS1,-15.6,-15.5,-0.6,106.0
O=C(NCc1ccco1)C(=S)N1CCOCC1,-5.5,76.1*,-0.3,99.0
COc1ccc(NC(=O)CSc2nncn3c2cc2occc23)cc1,-37.3,23.1,-0.85,100.0
Cc1cc2nc(-c3ccc(NC(=O)c4ccccc4F)cc3)oc2cc1C,·,·,·,24.0*
Cc1ccc(Cl)cc1N1CCN(C(CC(=O)O)C(=O)c2ccc(F)cc2)CC1 (configuration not stated),30.7*,7.4,-0.05,70.0*
CC1CC(C)CN(S(=O)(=O)c2cccc(C(=O)Oc3ccc4c(c3)OCO4)c2)C1 (configuration not stated),-46.6,-5.0,-0.65,104.0
CC1CC(OCC(O)CN)CC(C)(C)C1 (configuration not stated),-0.9,-2.2,-2.15*,104.0
S=C(c1ccc(-c2ccc(Cl)cc2)o1)N1CCOCC1,-29.9,76.8*,-1.3,99.0
CC(C)OC(=O)Cn1c(C2CC2)nc2ccccc2c1=O,30.7*,4.0,1.3,101.0
COc1ccc(N2CCN(C(=S)c3ccccc3)CC2)cc1,-6.1,0.0,-0.6,99.0
CC1CCC2(CC1)NC(=O)N(NC(=S)NCc1ccc3c(c1)OCO3)C2=O (configuration not stated),-28.9,66.8*,2.2,103.0
COC(=O)c1c(NC(=O)/C(C#N)=C/c2ccco2)sc(C)c1C,-12.1,82.3*,0.3,95.0
Cc1ccc2[nH]cc(CCNS(C)(=O)=O)c2c1,26.2*,13.9,0.8,102.0
Cc1cc(-n2sc3ccccc3c2=O)c2ccccc2n1,2.5,-1.8,1.85,121.0
N#Cc1cccc(NC(=S)NC(=O)c2cccs2)c1,-38.2,-2.1,2.25,104.0
CN(C)C(=S)NC(=O)c1ccccc1,-0.7,7.2,-0.05,99.0
Cc1ccc(C(=O)CC(NCCc2c[nH]c3ccccc23)C(=O)O)cc1 (configuration not stated),47.5*,·,-1.7,103.0
N#CSC(C#N)Cc1ccccc1 (configuration not stated),19.3,82.9*,-6.45*,98.0
CC(C)=CC[C@@H](O)C1=CC(=O)c2c(O)ccc(O)c2C1=O,·,-22.5,·,46.0*
O=C(COCc1cc(-c2ccc3c(c2)OCO3)on1)NC1CCCc2ccccc21 (configuration not stated),-1.7,1.2,-1.5,102.0
Cc1[nH]n(-c2ccccc2)c(=O)c1Sc1ccc(Cl)cc1,-6.1,-207.3,-0.8,102.0
CC(C)c1ccc(C2=CC(=O)C=CC2=O)cc1,-7.8,88.7,-2.05,105.0
CCOC(=O)C(C#N)C(=O)c1ccc(N)cc1 (configuration not stated),26.1,·,-0.85,80.0*
SMILES,Mtb MenB inh,Mtb MbtI inh,AID504770,Polio RdRp inh
NNc1nc2cc3c(cc2s1)OCO3,·,·,-0.65,·
N#Cc1ccc(N=C/C(Br)=C/c2ccccc2)cc1,·,-40.2,-0.85,103.0
CCOC(=O)c1ccc(N=Cc2ccc(CC)cc2)cc1,6.6,·,-0.15,97.0
O=C(CN1CCCN(Cc2ccc(F)cc2Cl)C1=O)NCc1cccnc1,11.6,-0.6,-0.3,101.0
CCOC(=O)N1CCC(NC(=O)C2c3ccccc3C(=O)N(C)C2c2cn(C)c3ccccc23)CC1 (configuration not stated),8.5,3.8,-0.55,100.0
CC(O)c1nc2cc3ccccc3cc2[nH]1 (configuration not stated),34.4*,89.2,1.45,102.0
CCOc1ccc(OCCCCN(C)C)cc1,-29.5,1.4,0.2,101.0
CCN1/C(=C2/SC(=S)N(N)C2=O)Sc2ccccc21,-9.5,-4.9,-0.05,104.0
CN1CCc2nc3sc(C(=O)Nc4ccccc4C(F)(F)F)c(N)c3cc2C1,·,·,·,31.0*
c1ccc(-c2cnc3nonc3n2)cc1,-0.6,·,-2.95*,85.0
O=C1N=C(N2CCCCC2)S/C1=C\c1cccs1,-9.3,·,-0.9,107.0
Oc1ccc(C(=S)N2CCN(c3cccc(Cl)c3)CC2)cc1,-40.1,59.2*,1.35,102.0
O=c1ccc(S(=O)(=O)N2CCCC2)cn1Cc1coc(-c2ccccc2)n1,-14.2,8.8,-0.35,103.0
CC(C)n1nnnc1SCC(=O)c1ccc(F)cc1,27.8*,0.1,-0.3,101.0
COc1ccccc1NS(=O)(=O)c1cccc(C(=O)Nn2cnnc2)c1,14.5,-4.6,0.45,72.0*
CC(CN1CCCN(C)CC1)c1ccccc1 (configuration not stated),-21.9,-5.5,-0.8,102.0
COC(=O)NCCSc1nnnn1-c1ccccc1,30.7*,7.7,1.9,101.0
O=C1C2CCCC2=NN1c1ccccc1 (configuration not stated),-12.5,58.8*,0.6,106.0
COC(C(=O)Nc1ccc2c(c1)OCCO2)c1ccccc1 (configuration not stated),-28.4,-0.5,0.6,104.0

# Screening results as filed in PubChem.
